Reference: PubChem BioAssay AID602329 (Broad Institute, 2012)
About 510 (0.14%) of roughly 360,000 compounds were called active. This is one part of a sample in which actives are shown more often than they occur.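 Rule for the calls: active = mean normalized replicate activity at least 40 and at least half of replicates scoring 40 or more; inconclusive = only one of the two criteria met; inactive = mean below 40 and under half of replicates reaching 40.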

Target: DNA repair and recombination protein RAD54-like (Homo sapiens) (UniProt Q92698)
Sequence (Q92698 whole entry, looked up): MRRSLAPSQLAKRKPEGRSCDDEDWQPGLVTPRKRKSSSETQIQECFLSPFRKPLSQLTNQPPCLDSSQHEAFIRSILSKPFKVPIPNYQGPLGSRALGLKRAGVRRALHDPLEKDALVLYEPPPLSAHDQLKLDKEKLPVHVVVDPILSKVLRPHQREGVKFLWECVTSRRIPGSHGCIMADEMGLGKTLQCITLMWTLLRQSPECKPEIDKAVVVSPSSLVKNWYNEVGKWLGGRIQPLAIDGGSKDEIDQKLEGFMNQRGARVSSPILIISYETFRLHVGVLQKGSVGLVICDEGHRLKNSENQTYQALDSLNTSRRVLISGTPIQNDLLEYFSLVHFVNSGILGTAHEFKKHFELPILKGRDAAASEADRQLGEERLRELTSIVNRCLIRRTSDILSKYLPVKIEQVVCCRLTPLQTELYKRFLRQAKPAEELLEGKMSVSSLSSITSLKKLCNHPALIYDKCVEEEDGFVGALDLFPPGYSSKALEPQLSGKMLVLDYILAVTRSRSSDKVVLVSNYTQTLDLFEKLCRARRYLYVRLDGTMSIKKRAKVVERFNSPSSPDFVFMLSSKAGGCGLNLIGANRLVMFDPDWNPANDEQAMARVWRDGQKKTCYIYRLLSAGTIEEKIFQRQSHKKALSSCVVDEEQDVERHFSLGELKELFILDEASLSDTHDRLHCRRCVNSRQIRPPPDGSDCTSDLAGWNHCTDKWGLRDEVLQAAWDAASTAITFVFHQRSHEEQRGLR
Assay: inhibitors of human RAD54 branch migration, primary screen, biochemical, fluorescence, single point (AID 602329);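 note: 0% = median of neutral control wells and 100% = median of positive control wells; inhibitors cause a drop in the FAM fluorescence signal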
Details: RAD54 Holliday junction branch migration, FAM/BHQ fluorescence; at 10.4 µM; hits give high values

inhibition, active:
COc1ccc(CN(C)C[C@@H]2Oc3ccc(NC(=O)Nc4ccc(OC)cc4)cc3C(=O)N([C@H](C)CO)C[C@H]2C)cc1 67.3%
Cc1cc2oc3ccc(NCCC4CCCN4C)cc3c(=O)c2cc1C (configuration not stated) 102%
O=C(NCCCN1CCOCC1)c1cnn2c(-c3ccccc3)cc(-c3ccccc3)nc12 58.3%
CC1CCc2sc3nc(N4CCN(CCO)CC4)n4ncnc4c3c2C1 (configuration not stated) 53.7%
CCn1c(=N)c(C(=O)NCCCOC)cc2c(=O)n3cccc(C)c3nc21 50.9%
COC(=O)c1c(NC(=O)c2ccc(S(=O)(=O)N3CCOCC3)cc2)sc2c1CCN(C(C)C)C2 75%
COc1ccc(CN(C)C[C@@H]2Oc3ccc(NC(=O)NC(C)C)cc3C(=O)N([C@@H](C)CO)C[C@H]2C)cc1 56.8%
COc1ccc(CCn2c(=N)c(C(=O)NCC3CCCO3)cc3c(=O)n4cccc(C)c4nc32)cc1OC (configuration not stated) 52.7%

inhibition, inactive:
C[C@H](O)C#Cc1cnc2c(c1)C(=O)N([C@H](C)CO)C[C@@H](C)[C@@H](CN(C)C(=O)Nc1ccc(C(F)(F)F)cc1)O2 -3.33%
COc1ccc(NC(=O)Nc2ccc3c(c2)C(=O)N([C@@H](C)CO)C[C@H](C)[C@@H](CN(C)Cc2ccc4c(c2)OCO4)O3)cc1 3.59%
C[C@@H]1CN([C@H](C)CO)C(=O)c2cccc(NC(=O)Nc3ccc4c(c3)OCO4)c2O[C@@H]1CN(C)Cc1ccccc1 -7.8%
Cc1noc(C)c1NC(=O)Nc1ccc2c(c1)C(=O)N([C@H](C)CO)C[C@@H](C)[C@@H](CN(C)C(=O)NC(C)C)O2 8.07%
CCCC#Cc1ccc2c(c1)O[C@H](CN(C)C(=O)c1ccncc1)[C@H](C)CN([C@H](C)CO)S2(=O)=O 12.3%
C[C@@H]1CN([C@@H](C)CO)C(=O)c2cc(NC(=O)CCN3CCOCC3)ccc2O[C@@H]1CN(C)S(=O)(=O)c1ccccc1 5.08%
O=C(C1CCC1)N1CC[C@H]2[C@H](CO)Nc3ccc(-c4cccc(F)c4)cc3[C@H]21 2.5%
O=C([C@H]1[C@H](CO)[C@H]2Cn3c(ccc(C4=CCCCC4)c3=O)[C@@H]1N2)N1CCCCC1 -7.2%
C[C@@H](NC(=O)C[C@H]1C[C@H]2c3cc(NC(=O)C4CCOCC4)ccc3O[C@H]2[C@@H](CO)O1)c1ccccc1 -0.474%
CN1c2ccc(-c3ccc(F)cc3)cc2[C@@H]2[C@@H](CCN2S(=O)(=O)c2ccc(F)cc2)[C@@H]1CO -1.5%
C[C@@H]1CN([C@@H](C)CO)C(=O)c2cc(NS(=O)(=O)c3ccccc3)ccc2O[C@@H](C)CCCCO[C@H]1CN(C)C(=O)C1CCCCC1 -16.2%
COc1ccc(S(=O)(=O)Nc2ccc3c(c2)C(=O)N([C@@H](C)CO)C[C@@H](C)[C@@H](CN(C)S(C)(=O)=O)O3)cc1 -4.67%
CO[C@@H](CN(C)C(=O)c1ccc2c(c1)OCO2)[C@@H](C)CN([C@H](C)CO)S(=O)(=O)c1ccccc1 2.31%
Cc1ccc(S(=O)(=O)Nc2ccc3c(c2)C(=O)N([C@H](C)CO)C[C@H](C)[C@H](CN(C)Cc2ccccc2)OCCCC[C@@H](C)O3)cc1 5.79%
Cc1cccn2c(=O)c3cc(C#N)c(=NC(=O)c4cccnc4)n(CC4CCCO4)c3nc12 (configuration not stated) -4.7%
COc1ccccc1-c1ccc2n(c1=O)C[C@H]1[C@H](CO)[C@@H](C(=O)N[C@@H](C)c3ccccc3)[C@@H]2N1C -1.98%
COc1cccc(C(=O)Nc2ccc3c(c2)C(=O)N(C)[C@@H]2CC[C@@H](CC(=O)NCCCN4CCOCC4)O[C@@H]2CO3)c1 8.84%
CO[C@@H](CN(C)S(=O)(=O)c1cccc(Cl)c1)[C@H](C)CN([C@H](C)CO)S(=O)(=O)c1cccc(Cl)c1 1.71%
C[C@@H]1CN([C@H](C)CO)C(=O)c2cc(NC(=O)CCCN(C)C)ccc2O[C@H]1CN(C)S(=O)(=O)c1ccc(Cl)cc1 3.22%
O=C(Nc1ccc(F)cc1)N1CCCCN2[C@H](CO)[C@H](c3ccc(-c4ccncc4)cc3)[C@@H]2C1 -8.07%
C/C=C/c1cnc2c(c1)C(=O)N([C@@H](C)CO)C[C@H](C)[C@H](CN(C)C(=O)CN1CCOCC1)O2 2.37%
O=C(NCCN1CCN(Cc2ccccc2)CC1)c1cc2c(=O)[nH]c3ccccc3c2s1 -0.046%
O=C(CCCN1C(=O)c2cccc3cccc(c23)C1=O)N1CCN(Cc2ccc3c(c2)OCO3)CC1 8.9%
CN1c2ccc(C#Cc3cccnc3)cc2[C@@H]2[C@@H](CCN2S(=O)(=O)c2ccccc2)[C@H]1CO -8.94%
Cc1cccc2c1-c1sc(C(=O)NCCCN3CCc4ccccc4C3)cc1CO2 22%
CNC[C@H]1Oc2cc(C#Cc3ccccc3)ccc2S(=O)(=O)N([C@@H](C)CO)C[C@@H]1C 1.19%
CO[C@H]1CN(C)C(=O)c2ccc(NC(=O)C3CCOCC3)cc2OC[C@H](C)NC[C@H]1C -0.243%
CCC(=O)N1C[C@H](C)[C@H](OC)CN(C)C(=O)c2ccc(NC(=O)Nc3ccccc3)cc2OC[C@H]1C -3.3%
CC(=O)N(C)C[C@@H]1Oc2ncc(-c3ccccc3F)cc2C(=O)N([C@H](C)CO)C[C@@H]1C -1.78%
CC1CCN(C(=O)CCNC(=O)c2ccccc2)CC1 -8.53%
CO[C@@H]1CN(C)C(=O)c2ccc(NS(C)(=O)=O)cc2OC[C@H](C)NC[C@H]1C 0.663%
COc1ccc(S(=O)(=O)N2CCOCC2)cc1NC(=O)c1ccc(OCC(C)C)c(OC)c1 3.95%
CN1CCC[C@@H]1CCO[C@](C)(c1ccccc1)c1ccc(Cl)cc1 11.3%
Cn1cnc(S(=O)(=O)N2C[C@H](O)COC[C@@H]3O[C@H](CC(=O)NCc4cccc(F)c4)CC[C@H]32)c1 7.2%
C#Cc1ccc([C@H]2C=C(C(=O)O)O[C@@H](OCC)[C@@H]2CCCO)cc1 -9.94%
C[C@@H]1CN([C@@H](C)CO)C(=O)c2cc(-c3ccc(C#N)cc3)cnc2O[C@H]1CN(C)C(=O)CN(C)C 5.52%
O=C(NCCCN1CCOCC1)c1cc(-c2ccccc2F)no1 -15.8%
C[C@@H](NC(=O)C[C@H]1CC[C@H](NS(=O)(=O)c2cccc(F)c2)[C@H](CO)O1)c1ccccc1 0.335%
CCCC#Cc1ccc([C@@H]2[C@H](CO)N3CCCCN(S(=O)(=O)c4ccccc4F)C[C@@H]23)cc1 6.77%
CN1C(=O)c2cc(NS(=O)(=O)c3ccccc3F)ccc2OC[C@@H]2O[C@@H](CC(=O)NC3Cc4ccccc4C3)CC[C@@H]21 -2.97%
CCCNC(=O)C[C@@H]1CC[C@H]2[C@@H](COC[C@@H](O)CN2Cc2ccccc2F)O1 6.11%
COCC(=O)Nc1ccc2c(c1)C(=O)N(C)C[C@@H](OC)[C@H](C)CN(C(=O)CC1CC1)[C@H](C)CO2 3.23%
Cc1cc(C(=O)Nc2cccc3c2O[C@@H](CN(C)C(=O)Nc2ccc4c(c2)OCO4)[C@H](C)CN([C@@H](C)CO)C3=O)n(C)n1 14.9%
O=C(C[C@H]1CC[C@H]2[C@@H](COC[C@H](O)CN2C(=O)c2ccncc2)O1)NCc1cc(F)cc(F)c1 1.6%
CCC(=O)N(C)C[C@H]1Oc2ncc(C#C[C@@H](C)O)cc2C(=O)N([C@@H](C)CO)C[C@H]1C 0.495%
C[C@@H]1CN([C@@H](C)CO)C(=O)c2cc(NC(=O)Nc3ccc(C(F)(F)F)cc3)ccc2O[C@@H](C)CCCCO[C@H]1CN(C)C(=O)CCCN(C)C 25%
COc1ccc(NC(=O)Nc2ccc3c(c2)CC(=O)N([C@@H](C)CO)C[C@@H](C)[C@@H](CN(C)Cc2ccc(Cl)c(Cl)c2)O3)cc1 12.1%
CNC(=O)C[C@H]1CC[C@H]2[C@@H](COc3ccc(NC(=O)c4cccc(OC)c4)cc3C(=O)N2C)O1 7.1%
O=C(Nc1cc(F)ccc1F)N1C[C@H]2[C@@H](c3ccccc31)[C@@H](CO)N2C(=O)c1ccccc1 8.71%
CC(=O)N(C)C[C@H]1Oc2cc(C#Cc3ccccc3F)ccc2S(=O)(=O)N([C@H](C)CO)C[C@@H]1C 2%
COc1ccc(/C=C(\NC(=O)c2ccccc2)C(=O)NCCN2CCOCC2)cc1OC -3.48%
O=C(Nc1cccc(Cl)c1)c1cc([N+](=O)[O-])ccc1N1CCN(CCO)CC1 -11.1%
COc1ccc(NC(=O)Nc2ccc3c(c2)CC(=O)N([C@@H](C)CO)C[C@H](C)[C@H](CN(C)C(=O)Nc2ccc4c(c2)OCO4)O3)cc1 -3.32%
O=S(=O)(c1ccc(F)cc1)N1CC[C@@H]2[C@@H](CO)Nc3ccc(-c4ccccc4F)cc3[C@@H]21 7.93%
Cc1noc(C)c1NC(=O)Nc1cccc2c1O[C@@H](CN(C)Cc1ccc3c(c1)OCO3)[C@@H](C)CN([C@@H](C)CO)C2=O 7.78%
O=c1oc2c(CN3CCCCC3)c(O)ccc2c2c1CCCCC2 3.11%
COCc1cn(CC[C@@H]2CC[C@@H](NC(=O)Nc3ccc(C(F)(F)F)cc3)[C@H](CO)O2)nn1 -5.23%
Cc1ccc(S(=O)(=O)N(C)C[C@H]2Oc3ccc(NC(=O)C4CC4)cc3C(=O)N([C@H](C)CO)C[C@H]2C)cc1 8.82%
CN1C[C@@H](CO)O[C@@H](n2cnc3c(N4CCN(CCO)CC4)ncnc32)C1 -0.96%
